DT40 TDP1 CPT – DT40-hTDP1 cell growth loss with CPT. chicken DT40 Tdp1-/-;hTDP1 cells + 20 nM CPT, ATP luminescence, 48 h. Potency, µM (top dose mostly 46.2 µM), inactives show at the highest dose activity change, negative = growth inhibition, usual class: inhibitors. actives 12% (n = 420,000). AID 686979; also: nearly all actives have a fitted effect of over 55% in size
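Chicken DT40 Tdp1-/- cells complemented with human TDP1, 400 cells/well, exposed to compounds plus 20 nM camptothecin for at least 48 h at 37 C; viability read as ATP content by CellTiter-Glo luminescence.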
KB-3-1 cytotox – KB-3-1 parental cell cytotoxicity | Potency, µM (highest dose often 46.1 µM), hits mostly cytotoxic | actives 1.4% (n = 400,000) | KB-3-1 viability, CellTiter-Glo ATP luminescence, 72 h | AID 1347075; also: nearly all actives have a fitted effect of over 60% in size
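Cytotoxicity measured as CellTiter-Glo luminescence after 72 h at 37 C. Compound titrations were pinned onto drug-naive KB-3-1 parental adenocarcinoma cells grown in DMEM with 10% FBS, and normalized data fitted to concentration-response curves.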
KB-V1 MDR tox – kills drug-selected multidrug resistant KB-V1 cells | KB-V1 MDR cells viability, CellTiter-Glo, 72 h | AID 1347076 | actives 3.4% (n = 400,000) | Potency, µM (doses to about 46.1 µM), hits mostly cytotoxic; also: nearly all actives have a fitted effect of over 60% in size
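Following 72 h at 37 degrees C with compound, KB-V1 cell viability was read by CellTiter-Glo luminescence, medium being phenol-red-free DMEM plus 10% FBS; concentration-response parameters came from normalized, curve-fitted qHTS data.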
HT1080 IDH1KD tx – HT-1080 IDH1 knockdown cell toxicity (counter line); AID 686971; actives 2% (n = 360,000); HT-1080 IDH1 knockdown viability, ATP luminescence, 48 h; Potency, µM (top dose mostly 46.1 µM), without a hit: at the top dose activity, negative = toxicity, usual class: cytotoxic;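 also: 0% = DMSO wells and -100% = cell-free medium wells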
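% activity derives from luminescence (CellTiter-Glo), normalised to DMSO and no-cell wells. HT-1080-IDH1KD cells, 750/well, had 48 h compound exposure at 37 °C.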
DT40 TDP1 no CPT – qHTS for Inhibitors of human tyrosyl-DNA phosphodiesterase 1 (TDP1): qHTS in cells in absence of CPT | DT40 Tdp1-/- hTDP1 cells, no CPT, ATP luminescence, 48 h | Potency, µM (doses to about 46.2 µM), for inactives: at the highest dose activity change, negative = growth inhibition, most hits filed as inhibitors | actives 15% (n = 420,000); also: nearly all actives have a fitted effect of over 55% in size
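DT40 Tdp1-/-;hTDP1 cells, no CPT (DMSO vehicle only), 400 cells/well; compounds pin-transferred; ≥48 hr, 37 °C; CellTiter-Glo 30 min RT dark, luminescence read.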
HT1080-NT tox – kills 2HG-producing HT-1080-NT fibrosarcoma cells; Potency, µM (top dose mostly 46.1 µM), for inactives: top-dose activity, negative = less viability, hits mostly cytotoxic; actives 1.6% (n = 360,000); AID 686970; HT-1080-NT fibrosarcoma viability, CellTiter-Glo ATP luminescence, 48 h;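 also: NT is the 2HG producing partner of a matched IDH1 knockdown line; 0% = DMSO-treated cells and -100% = media-only wells without cells; nearly all actives have a fitted effect of over 55% in size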
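Fibrosarcoma NT cells, 750 per well in 5% FBS RPMI, were exposed to compound for 48 hours. Viability: CellTiter-Glo luminescence.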
* marks the source's active call; other numbers are inactive results; i = inactive; ? = inconclusive; . = no result given; ! = not active in a repeat. Only some compounds are listed: those with a hit (about 19% of all), similar ones and a draw of the others. Calls follow the shape of the dose curve; as a rule, active = well fitted curve in the direction sought with a large enough effect; inconclusive = small, poorly fitted or top-dose-only effect, or another doubt; inactive = no such curve, though single readings can be large; an effect the other way counts as inactive or inconclusive. Unless noted, % is scaled to controls: 0 for no effect and ±100 for the full control effect; potency is read from the fitted curve at half-maximal effect.

SMILES | DT40 TDP1 CPT | KB-3-1 cytotox | KB-V1 MDR tox | HT1080 IDH1KD tx | DT40 TDP1 no CPT | HT1080-NT tox
CN(C)C(CNC(=O)c1ccc2ccccc2n1)c1ccccc1 (stereo not drawn) | ? | i | ? | 1% | 18µM* | -6%
COc1ccc(C(C)(O)c2nc(-c3ccc4ccccc4c3)cs2)cc1 (stereo not drawn) | ? | i | i | ? | ? | ?
C=CCOn1c(=O)c(-c2cccs2)[n+]([O-])c2ccccc21 | 23µM* | i | ? | -7% | ? | -4%
CN1CCN(c2ccc(CNC(=O)c3ccc(-c4ccc(F)c(F)c4)c4ccoc34)cc2)CC1 | ? | i | i | -23% | 18µM* | -23%
Cc1nc(N2CCN(C)CC2)c2cc(-c3ccccc3)sc2n1 | -3% | i | i | -1% | -27% | ?
O=C1CN(C(=O)/C=C/c2cc(Br)ccc2F)CCN1 | -5% | i | i | -1% | 2% | 9%
O=C(O)c1cccnc1SC1CC(=O)N(c2ccccc2)C1=O (stereo not drawn) | -14% | i | ? | 10% | 8% | 18%
C=CCc1cccc2cc(C(=O)OCC(=O)c3ccccc3)c(=O)oc12 | 2% | i | i | 4% | -21% | 3%
O=C(c1ccc(NS(=O)(=O)c2ccc(F)cc2)cc1)N1CCC1 | -9% | i | i | 4% | -5% | 3%
COc1ccc(/C=N/OC/C(O)=C(\C#N)c2nc3ccccc3[nH]2)cc1OC | -1% | i | i | 8% | -11% | 8%
Cn1c(SCc2cccc([N+](=O)[O-])c2)nc2c(c1=O)SCC2 | ? | ? | 4.1µM* | ? | ? | -21%
CC(C)(Oc1ccc(Cl)cc1)C(=O)Nc1nnc2n1CCS2 | ? | i | i | . | 18µM* | .
CSCC[C@H](NC(=O)[C@@H]1Cc2ccccc2CN1)C(=O)Nc1ccc2c(c1)OCO2 | -28% | i | i | -8% | 13% | -6%
CCOC(=O)c1c(C)oc2c1c(C(c1ccncc1)N1CCOCC1)c(O)c1ccccc12 (stereo not drawn) | 21µM* | ? | i | ? | ? | ?
COC(=O)[C@H]1C[C@H](OC(=O)NC2CC2)[C@@]2(O)CN(S(=O)(=O)c3ccc(C)cc3)CC2[C@H]1C(=O)OC (stereo partly drawn) | -19% | ? | i | -23% | -5% | -13%
Cc1cc(C)nc(N2CCCC(C(=O)Nc3nnc(C)s3)C2)n1 (stereo not drawn) | -7% | i | 18µM* | 8% | -4% | 0%
COc1cccc2c1OC1(C)CC2NC(=O)N1c1cccc(C(=O)Nc2ccc3c(c2)OCCO3)c1 (stereo not drawn) | ? | ? | i | 19% | 18µM* | 3%
COc1ccc(S(=O)(=O)N2CCOCC2)cc1C(=O)Nc1ccc(N2CCCCCC2)cc1 | 18µM* | i | ? | ? | 18µM* | -22%
CC1CCN(C(=S)Nc2ccc(F)cc2)CC1 | ? | ? | ? | -44% | ? | -26%
NC(=O)CC(NC(=O)c1cccc(Br)c1)c1ccc(NC2CCCCCCC2)c([N+](=O)[O-])c1 (stereo not drawn) | ? | i | i | 1% | 16µM* | 12%
COc1ccc(C)cc1S(=O)(=O)N(CC(=O)Nc1cccc([N+](=O)[O-])c1)c1cc(C)cc(C)c1 | -12% | i | i | ? | ? | 3%
Cc1[nH]c2ccccc2c1/C=C/C(=O)c1ccncc1 | -9% | i | i | -1% | -21% | -3%
CC(c1cccs1)N(Cc1ccco1)C(=O)Nc1ccc(Cl)c(Cl)c1 (stereo not drawn) | ? | i | 16µM* | -25% | ? | -17%
O=C(CCn1c(=S)[nH]c2cc3c(cc2c1=O)OCO3)NCc1ccccc1Cl | -6% | i | ? | -1% | 5% | -2%
Cc1cc(C(=O)Nc2sc(C)c(-c3ccc(F)cc3)c2C(N)=O)no1 | -16% | i | i | 0% | -14% | -6%
SMILES | DT40 TDP1 CPT | KB-3-1 cytotox | KB-V1 MDR tox | HT1080 IDH1KD tx | DT40 TDP1 no CPT | HT1080-NT tox
CCOc1ccccc1-n1c(SCC(=O)NC(C)(C)C)nnc1-c1ccoc1C | -15% | i | i | 13% | -10% | 15%
Nn1c(Cc2cccc3ccccc23)nnc1SCc1ccccc1Cl | -21% | i | i | -3% | ? | -6%
CCc1nc2ccc(C(=O)N(C)CCCN(C)C)cn2c1N(C)CCCc1ccccc1 | ? | i | i | ? | ? | ?
O=C(NCC(c1cccnc1)N1CCN(Cc2ccccc2)CC1)C(=O)Nc1ccc(F)cc1 (stereo not drawn) | 18µM* | i | i | . | 23µM* | .
Oc1ccccc1C=Nc1ccccc1-c1nc2ccccc2[nH]1 | ? | i | i | ? | 16µM* | -17%
Cc1ccc(OCCOc2ccc(Br)cc2)c([N+](=O)[O-])n1 | -15% | i | i | -21% | -14% | -11%
O=C(C[C@H]1CC[C@@H]2[C@H](COC[C@@H](O)CN2Cc2cccc(F)c2)O1)NCC1CCCCC1 | 21µM* | ? | ? | 1% | 21µM* | 4%
O=C1c2ccccc2C(c2nnnn2-c2ccc3c(c2)OCCO3)N1Cc1ccccc1 (stereo not drawn) | ? | i | ? | 13% | ? | 1%
O=C(Nc1cc(F)ccc1F)c1ccc2c(c1)nnn2C1CCCC1 | -19% | i | i | . | ? | .
CN(Cc1ccc(Cl)c(Cl)c1)C(c1cc2ccccc2o1)c1nnnn1C(C)(C)C (stereo not drawn) | ? | ? | 15µM* | ? | 21µM* | -18%
CCc1ccccc1NC(=O)Cn1nnc(-c2nc(-c3ccc(C)cc3)no2)c1N | -22% | . | . | . | -1% | .
CN(c1ccccc1)S(=O)(=O)c1cccc(NC(=O)CN2CCCc3ccccc32)c1 | ? | i | i | -14% | 18µM* | -17%

Compound activity deposited in PubChem BioAssay by National Center for Advancing Translational Sciences (NCATS).
